The whole screen tested about 5,500 compounds, of which about 2,000 (36%) were called active. About 18% were inconclusive and are not listed. No stated cut-off is given here; in the data, active means normalized growth mostly below about 0.91 (no sharp cut-off); inconclusive means no clear call, values can overlap the other calls; inactive means mostly above about 0.92. This is one part of the list.
Test: chemical genetic growth profiling, strain panel (AID 1159580);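 further: tested at 20 µM; growth read once vehicle control cultures reached saturation at 30 °C; 1 = growth at the plate median or of vehicle wells; lower values mean less growth of the strain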
Conditions: growth OD
[1] = S. cerevisiae deletion strains, locus YAL013W, strain DEP1, hits give low values
[2] = S. cerevisiae deletion strains, locus YHR030C, strain SLT2, hits give low values
[3] = S. cerevisiae deletion strains, locus YJR075W, strain HOC1, hits give low values
[4] = S. cerevisiae deletion strains, locus YMR263W, strain SAP30, hits give low values
[5] = S. cerevisiae deletion strains, locus YPL055C, strain LGE1, hits give low values

Measured: normalized growth

COC(=O)c1sccc1NC(=O)C1CC1
inactive: [1] 0.991 | S. cerevisiae deletion strains, locus YBR229C, strain ROT2, hits give low values 1 | S. cerevisiae deletion strains, locus YDL101C, strain DUN1, hits give low values 0.995 | S. cerevisiae deletion strains, locus YDR150W, strain NUM1, hits give low values 0.942 | S. cerevisiae deletion strains, locus YEL061C, strain CIN8, hits give low values 0.979 | S. cerevisiae deletion strains, locus YGR078C, strain PAC10, hits give low values 0.978 | [2] 1.01 | S. cerevisiae deletion strains, locus YHR087W, strain rtc3, hits give low values 0.99 | S. cerevisiae deletion strains, locus YJL187C, strain SWE1, hits give low values 0.977 | S. cerevisiae deletion strains, locus YJR043C, strain POL32, hits give low values 1.02 | [3] 0.99 | S. cerevisiae deletion strains, locus YLR039C, strain RIC1, hits give low values 1.01 | S. cerevisiae deletion strains, locus YLR058C, strain SHM2 (second series), hits give low values 0.976 | S. cerevisiae deletion strains, locus YLR085C, strain ARP6, hits give low values 0.92 | S. cerevisiae deletion strains, locus YLR262C, strain YPT6, hits give low values 1.07 | S. cerevisiae deletion strains, locus YML094W, strain GIM5, hits give low values 0.962 | S. cerevisiae deletion strains, locus YMR219W, strain ESC1, hits give low values 0.981 | [4] 0.988 | S. cerevisiae deletion strains, locus YMR307W, strain GAS1, hits give low values 1.06 | S. cerevisiae deletion strains, locus YNL153C, strain GIM3, hits give low values 1.01 | S. cerevisiae deletion strains, locus YNL298W, strain CLA4 (second series), hits give low values 1 | S. cerevisiae deletion strains, locus YNL322C, strain KRE1, hits give low values 0.979 | S. cerevisiae deletion strains, locus YNR030W, strain Alg12, hits give low values 0.989 | S. cerevisiae deletion strains, locus YOL006C, strain TOP1, hits give low values 0.982 | [5] 0.97 | S. cerevisiae deletion strains, locus YPL241C, strain CIN2, hits give low values 0.97 | S. cerevisiae deletion strains, locus YPR135W, strain CTF4, hits give low values 1.03 | S. cerevisiae strains, strain wild type, hits give low values 0.992

COC(=O)c1sccc1-c1ccc(/C=C/[N+](=O)[O-])o1
active: S. cerevisiae deletion strains, locus YDL214C, strain PRR2, hits give low values 0.126 | S. cerevisiae deletion strains, locus YDR477W, strain SNF1, hits give low values 0.518 | S. cerevisiae deletion strains, locus YER123W, strain YCK3, hits give low values 0.155 | S. cerevisiae deletion strains, locus YER133W, strain GLC7, hits give low values 0.121 | S. cerevisiae deletion strains, locus YFL009W, strain cdc4, hits give low values 0.718 | S. cerevisiae deletion strains, locus YFR019W, strain FAB1, hits give low values 0.154 | S. cerevisiae deletion strains, locus YGR040W, strain KSS1, hits give low values 0.551 | S. cerevisiae deletion strains, locus YGR052W, strain FMP48, hits give low values 0.268 | [2] 0.0849 | S. cerevisiae deletion strains, locus YHR079C, strain IRE1, hits give low values 0.113 | S. cerevisiae deletion strains, locus YHR082C, strain KSP1, hits give low values 0.178 | S. cerevisiae deletion strains, locus YHR205W, strain SCH9, hits give low values 0.509 | S. cerevisiae deletion strains, locus YJL095W, strain BCK1, hits give low values 0.126 | S. cerevisiae deletion strains, locus YJL157C, strain FAR1, hits give low values 0.14 | S. cerevisiae deletion strains, locus YJR066W, strain TOR1 (second series), hits give low values 0.0869 | S. cerevisiae deletion strains, locus YJR066W, strain TOR1, hits give low values 0.103 | S. cerevisiae deletion strains, locus YKL067W, strain YNK1, hits give low values 0.185 | S. cerevisiae deletion strains, locus YLR113W, strain HOG1, hits give low values 0.181 | S. cerevisiae deletion strains, locus YLR133W, strain CKI1, hits give low values 0.638 | S. cerevisiae deletion strains, locus YLR403W, strain SFP1, hits give low values 0.517 | S. cerevisiae deletion strains, locus YML070W, strain DAK1, hits give low values 0.111 | S. cerevisiae deletion strains, locus YMR205C, strain PFK2 (second series), hits give low values 0.704 | S. cerevisiae deletion strains, locus YNL020C, strain ARK1, hits give low values 0.702 | S. cerevisiae deletion strains, locus YNL183C, strain NPR1, hits give low values 0.0989 | S. cerevisiae deletion strains, locus YOL136C, strain PFK27, hits give low values 0.107 | S. cerevisiae deletion strains, locus YOR231W, strain MKK1, hits give low values 0.135 | S. cerevisiae deletion strains, locus YPL031C, strain PHO85, hits give low values 0.25 | S. cerevisiae deletion strains, locus YPL153C, strain RAD53, hits give low values 0.0913 | S. cerevisiae deletion strains, locus YPL204W, strain HRR25, hits give low values 0.091 | S. cerevisiae deletion strains, locus YPL256C, strain CLN2, hits give low values 0.147
inactive: S. cerevisiae deletion strains, locus YBL105C, strain PKC1, hits give low values 0.964 | S. cerevisiae deletion strains, locus YBR135W, strain CKS1, hits give low values 0.96 | S. cerevisiae deletion strains, locus YBR136W, strain MEC1, hits give low values 0.968 | S. cerevisiae deletion strains, locus YBR160W, strain CDC28, hits give low values 0.952 | S. cerevisiae deletion strains, locus YDL017W, strain CDC7, hits give low values 0.974 | S. cerevisiae deletion strains, locus YDL028C, strain MPS1, hits give low values 0.959 | S. cerevisiae deletion strains, locus YDL108W, strain KIN28, hits give low values 0.965 | S. cerevisiae deletion strains, locus YDR052C, strain DBF4, hits give low values 0.981 | S. cerevisiae deletion strains, locus YDR226W, strain ADK1, hits give low values 0.961 | S. cerevisiae deletion strains, locus YFR003C, strain YPI1, hits give low values 0.966 | S. cerevisiae deletion strains, locus YFR028C, strain CDC14, hits give low values 0.978 | S. cerevisiae deletion strains, locus YGR092W, strain DBF2, hits give low values 0.874 | S. cerevisiae deletion strains, locus YIL147C, strain SLN1, hits give low values 0.964 | S. cerevisiae deletion strains, locus YJL128C, strain PBS2, hits give low values 0.907 | S. cerevisiae deletion strains, locus YJR016C, strain ILV3, hits give low values 0.974 | S. cerevisiae deletion strains, locus YKL048C, strain ELM1, hits give low values 0.939 | S. cerevisiae deletion strains, locus YKL101W, strain HSL1, hits give low values 0.886 | S. cerevisiae deletion strains, locus YKL203C, strain TOR2, hits give low values 0.893 | S. cerevisiae deletion strains, locus YNL006W, strain LST8, hits give low values 0.958 | S. cerevisiae deletion strains, locus YNL207W, strain RIO2, hits give low values 0.977 | S. cerevisiae deletion strains, locus YNL307C, strain MCK1 (second series), hits give low values 0.823 | S. cerevisiae deletion strains, locus YOR061W, strain CKA2, hits give low values 0.729 | S. cerevisiae deletion strains, locus YOR119C, strain RIO1, hits give low values 0.875 | S. cerevisiae deletion strains, locus YOR329C, strain SCD5, hits give low values 0.965 | S. cerevisiae deletion strains, locus YPL209C, strain IPL1, hits give low values 0.969 | S. cerevisiae deletion strains, locus YPR025C, strain CCL1, hits give low values 0.955 | S. cerevisiae deletion strains, locus YPR106W, strain ISR1, hits give low values 0.959 | S. cerevisiae deletion strains, locus YPR111W, strain DBF20, hits give low values 0.961 | S. cerevisiae deletion strains, strain NNK1, hits give low values 0.963

COC(=O)C1C2CC3c4[nH]c5cc(OC)ccc5c4CCN3CC2CC(OC(=O)c2cc(OC)c(OC)c(OC)c2)C1OC (centres undefined)
inactive: [1] 0.996 | S. cerevisiae deletion strains, locus YAL040C, strain CLN3, hits give low values 1.07 | S. cerevisiae deletion strains, locus YDR363W, strain ESC2, hits give low values 1 | S. cerevisiae deletion strains, locus YER002W, strain NOP16, hits give low values 0.99 | [3] 1 | [4] 1 | S. cerevisiae deletion strains, locus YNL128W, strain TEP1, hits give low values 0.98 | S. cerevisiae deletion strains, locus YNL175C, strain NOP13, hits give low values 1 | S. cerevisiae deletion strains, locus YNL197C, strain WHI3, hits give low values 0.989 | S. cerevisiae deletion strains, locus YNL224C, strain SQS1, hits give low values 1.04 | S. cerevisiae deletion strains, locus YOR083W, strain WHI5 (second series), hits give low values 0.934 | [5] 1.02
